Source: PubChem BioAssay (several laboratories)
BoNT-A LC inh2 = inhibitors of Botulinum neurotoxin A light chain protease; multiplex microsphere protease substrate cleavage, flow cytometry; inhibition, % at 10 µM; actives 0.17% (n = 360,000); further: plate controls were buffer without enzyme for full effect and enzyme alone for no effect
VHR inh abs = DUSP3 (human) phosphatase inhibition; P51452; recombinant VHR phosphatase, pNPP absorbance; inhibition, % at 13.3 µM; actives 0.52% (n = 290,000); in the data active means inhibition above about 50%
Target sequence (P51452 whole entry, looked up): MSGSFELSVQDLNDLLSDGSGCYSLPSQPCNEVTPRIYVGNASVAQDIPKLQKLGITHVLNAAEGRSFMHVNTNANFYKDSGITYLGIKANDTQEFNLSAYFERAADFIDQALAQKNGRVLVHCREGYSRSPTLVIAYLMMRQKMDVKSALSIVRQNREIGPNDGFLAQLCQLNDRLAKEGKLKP
BoNT-F LC inh = inhibitors of Botulinum neurotoxin F light chain protease. Multiplex microsphere protease cleavage assay, flow cytometry. inhibition, % at 10 µM. actives 0.22% (n = 360,000); in the data active means inhibition above about 35%, passing the limit was not always enough; inconclusive means no clear call, values can overlap the other calls; further: plate controls were buffer without enzyme for full effect and enzyme alone for no effect
Autofluor counter = flagged as autofluorescent in microsphere protease counterscreen | AID 624483 | fluorescence intensity (concentration not given with the values) | actives 3.1% (n = 360,000) | compound autofluorescence counterscreen, microsphere flow cytometry; stronger effect = higher value; in the data active means fluorescence intensity above about 16000; inconclusive means no clear call, values can overlap the other calls
3CLpro inhibitor = SARS-CoV 3CLpro protease inhibition; recombinant SARS-CoV 3CLpro, quenched FRET peptide cleavage; inhibition, % at 6 µM; actives 0.14% (n = 290,000); in the data active means inhibition above about 12%
Anthrax LF prot = blocks Bacillus anthracis lethal factor protease. P15917. multiplex microsphere protease cleavage assay, LF. AID 588501. actives 0.12% (n = 360,000). inhibition, % at 10 µM; further: plate controls were buffer without enzyme for full effect and enzyme alone for no effect
An asterisk follows results filed as active; ? = inconclusive; / = not tested or not shown. Hits are enriched below; roughly 3.9% of the tested compounds scored in any of these assays. Unless noted, no stated cut-off is given here; in the data, active means inhibition above about 30%; inconclusive means no clear call, values can overlap the other calls; inactive means below that.

SMILES | BoNT-A LC inh2 | VHR inh abs | BoNT-F LC inh | Autofluor counter | 3CLpro inhibitor | Anthrax LF prot
O=C(NC1CCCC1)c1cc(-c2ccc(Cl)cc2Cl)on1 | 1 | -9 | 3 | 5402 | -1 | 2
Cc1cc(C)c(C#N)c(N2CCN(Cc3ccccc3)CC2)n1 | 0 | 4 | -2 | 23816* | 3 | -3
CCCCNc1cc(C)oc(=O)c1C(C)=O | 6 | 17 | 6 | 21662* | -4 | -2
CC(C)Cc1ccc(C(C)NC(=O)c2ccc(=O)[nH]c2)cc1 (configuration not stated) | 0 | 12 | -7 | 4332 | 0 | -1
O=C(CN1CCN(Cc2ccccc2)CC1)c1ccccc1 | 0 | 11 | -4 | 3433 | 0 | -2
COc1ccc(N(CC(=O)Nc2ccc(OC)c(Cl)c2)S(=O)(=O)c2c(C)noc2C)cc1 | 2 | 14 | 2 | 20070* | -4 | -11
Cc1ccc(CNC(=O)c2ccc(C#CC(C)(C)O)s2)cc1 | ? | 20 | -6 | 22677* | 1 | -2
Cc1ccc(C(=O)N2CCN(c3ccc(NC(=S)NC(=O)Cc4ccccc4)cc3)CC2)cc1 | 1 | 25 | -4 | 22933* | 0 | -3
Cc1cc(C)nc(N2CCCC(C(=O)NCc3cccc(C(F)(F)F)c3)C2)n1 (configuration not stated) | -1 | 24 | -15 | 8636 | -4 | 0
Nc1ccn([C@@H]2O[C@H](CNCc3cnc(N4CCOCC4)s3)[C@@H](O)[C@H]2O)c(=O)n1 | 0 | / | -3 | 3831 | / | -4
O=C(CC1CCCC1)N1CCN(S(=O)(=O)c2ccc(F)cc2)CC1 | 0 | / | 0 | 3402 | / | 2
CCOC(=O)c1ccc(NC(=O)CCNS(=O)(=O)c2ccc3c(c2)oc(=O)n3C)cc1 | 0 | 3 | 0 | 23217* | 5 | -2
CC(=O)Nc1ccc2c(c1)nc1n2CCOC1 | ? | 33 | -4 | 24292* | -2 | -2
O=C(Cc1cccs1)N1CCN(c2ccc(F)cc2)CC1 | -1 | 13 | -8 | 2418 | -7 | 1
CCOCCCNC(=O)c1ccc(CN2CCc3ccccc3C2)cc1 | 0 | / | -2 | 3317 | / | -5
O=C(Cn1cnc2c(cnn2-c2ccccc2Cl)c1=O)N1CCc2ccccc21 | 3 | 40 | 6 | 21755* | -2 | -1
O=C(c1ccc(Cl)cc1)C1CCN(C(=O)N2CCOCC2)CC1 | -1 | 18 | -2 | 19889* | -3 | 0
CCN(CC)CCCn1c(=S)[nH]c2cc(C(=O)OC)ccc2c1=O | 1 | 9 | -3 | 23192* | -6 | -1
c1ccc(-n2ncc3c(NCCN4CCOCC4)ncnc32)cc1 | 0 | 21 | 0 | 16340* | 1 | 1
CC(C)(C)NC(=O)CSc1nnc(Cc2ccc3c(c2)OCO3)n1C1CCCCC1 | -2 | 20 | -5 | 20511* | -5 | -5
Cc1cc(C)c(C#N)c(N2CCN(Cc3ccc4c(c3)OCO4)CC2)n1 | 0 | 22 | ? | 2740 | 4 | -4
O=C(Nc1cc(Cl)cc(Cl)c1)C(NCCO)c1ccccc1 (configuration not stated) | 2 | 9 | 0 | 22640* | 7 | -1
CC1CC(=O)N(CCc2ccccc2)C(=O)C1 | 0 | / | -3 | 2874 | / | 5
CCc1ccccc1-n1c(-c2ccncc2)n[nH]c1=S | -2 | -2 | -2 | 22962* | -3 | -3
O=C(Cn1nc(C(F)F)cc1C(F)F)NNC(=S)Nc1ccc(Cl)cc1 | -4 | 27 | -4 | 23616* | 6 | -1
N=c1sccn1Cc1ccc(Cl)cc1Cl | 0 | -4 | 1 | 10484 | -6 | 1
O=C(O)c1ccccc1NC(c1ccccc1)c1ccc(Cl)cc1 (configuration not stated) | 0 | 6 | ? | 4355 | 9 | -23
Cc1cc(NC(=O)NC2(C(F)(F)F)Oc3ccc(Cl)cc3O2)no1 (configuration not stated) | -1 | -14 | 0 | 16576* | 2 | -3
CCCc1nc2oc3c(NCCN4CCOCC4)ncnc3c2c2c1CCCC2 | 0 | 48 | 0 | 3833 | / | -5
